Screens from PubChem BioAssay.
IkB signaling – IkB Signaling; Potency, µM (highest dose often 57.1 µM); 0.04% of 110,000 active; AID 445, 2006; ABC-DLBCL IkBa-CBG/CBR dual luciferase ratio, 4 h; response scale: scaled: untreated 0%, proteasome inhibitor 100%; active means well fitted curve in the direction sought with a large enough effect in the signal ratio, not every such curve was filed as active; inconclusive means small, poorly fitted or top-dose-only effect, or a change in a side signal; the % refers to the signal ratio;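 further: the direction sought is a rising ratio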
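Luminescence ratio of IκBα-fused green versus native red beetle luciferase in OCI-Ly3 cells, 4 h post-doxycycline with compound; red signal alone, scaled from basal (0%) to zero light (-100%), flagged nonspecific or cytotoxic effects.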
Imprint erasure – qHTS Assay for Compounds that Induce Erasure of Genomic Imprints | mouse ES Peg3-LacZ reporter, beta-gal luminescence, 40 h | Potency, µM (top dose mostly 60.7 µM), usual class: activators | 0.02% of 110,000 active | AID 1948, 2009
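Each well holds 300 Peg3LacZ-Neo (maternal) female ES cells incubated 40 h at 37C, 5% CO2. LacZ is measured by BetaGlo luminescence, with AC50 and maximum efficacy derived from dose-response curves.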
p53ts 32C kill – qHTS Screen for Compounds that Selectively Target Cancer Cells with p53 Mutations: Cytotoxicity of p53ts Cells at the Permissive Temperature | H1299-p53A138V at 32C, ATP luminescence viability, 24 h | Potency, µM (highest dose often 46.1 µM), usual class: cytotoxic | 0.93% of 130,000 active; further: nearly all actives have a fitted effect of over 55% in size
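H1299-p53 A138V cells (temperature-sensitive p53) exposed 24 h to up to 46 uM compound at 32C, where p53 is wild-type in conformation. Viability read as ATP luminescence and normalised to DMSO and 100 uM tamoxifen. AC50 fitted with the Hill equation.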
p53ts 39C tox – qHTS Screen for Compounds that Selectively Target Cancer Cells with p53 Mutations: Cytotoxicity of p53ts Cells at the Nonpermissive Temperature | H1299-p53A138V viability at 39C, ATP luminescence, 24 h | Potency, µM (top dose mostly 46.1 µM), usual class: cytotoxic | 1.5% of 130,000 active | AID 902, 2007; further: nearly all actives have a fitted effect of over 55% in size
Large screens that a line does not name were inactive. Sampled rows, rich in hits. Any-hit rate of the full collection: about 1.8%. Unless noted, the call rests on the fitted dose curve; in most records, active means well fitted curve in the direction sought with a large enough effect; inconclusive means small, poorly fitted or top-dose-only effect, or another doubt; inactive means no such curve, though single readings can be large; an effect the other way counts as inactive or inconclusive.

CCCCCCCCCCCC1=C(O)C(=O)C=C(O)C1=O	p53ts 32C kill 13µM, p53ts 39C tox 13µM
O=C1C(C=Nc2ccccc2O)=C(O)c2ccccc21	IkB signaling inconclusive, p53ts 32C kill 10µM, p53ts 39C tox inconclusive
CCOC(=O)c1ccc(NC(=O)CC2NCCNC2=O)cc1 (stereo not given)	none
COc1ccc(NC(=O)c2c(C)oc3ccc(O)c(CN4CCCCCC4)c23)cc1Cl	IkB signaling inconclusive, p53ts 39C tox 13µM
COc1cccc(-c2nc(-c3ccc(Br)o3)no2)c1	p53ts 32C kill inconclusive, p53ts 39C tox 12.6µM
O=C1CCC[C@@H](C2=CCCCC2=O)C1	none (no result: IkB signaling, Imprint erasure)
CC(=O)N[C@@H]1CONC1=O	none
CCCCCCCC/C=C\CCCCCCCC(=O)NCc1ccc(O)c(OC)c1	p53ts 32C kill inconclusive, p53ts 39C tox 32µM
O=C(CSc1nc2ccsc2c(=O)n1Cc1ccccc1Cl)NCc1ccc(Cl)cc1	none
CCN(CC)c1cc(C)c2cc(NC(=O)/C=C/c3ccccc3Cl)ccc2n1	IkB signaling inconclusive, p53ts 39C tox inconclusive
COc1ccc(COC(=O)N/N=C2/C[C@@H](O)[C@@H](O)[C@@H]3[C@@H]4C(=O)N(C(C)(C)C)C(=O)[C@H]4CC[C@@H]23)cc1	none (no result: IkB signaling, Imprint erasure)
CC(=O)Nc1ccc(N/C=C/C(=O)c2ccc(C)o2)cc1	Imprint erasure inconclusive
COCC(=O)N1CCc2cc(OC)c(OC)cc2C1COc1ccc2c(C)cc(=O)oc2c1 (stereo not given)	none
CCOc1ccc(NC(=O)Cn2c(=O)n(Cc3ccc(C(=O)NCc4ccc5c(c4)OCO5)cc3)c(=O)c3ccccc32)cc1	none
COC(=O)/C=C\CCc1coc(/C=C\CNC(=O)OC)n1	none (no result: IkB signaling, Imprint erasure)
CC1=C(C(=O)O)N2C(=O)C(NC(=O)C(N)c3ccccc3)C2SC1 (stereo not given)	none (no result: IkB signaling, p53ts 32C kill, p53ts 39C tox)
O=C(Nc1ccc(Br)cc1)c1ccc(F)c(S(=O)(=O)NC2CCCCCC2)c1	IkB signaling inconclusive, p53ts 32C kill inconclusive, p53ts 39C tox 13µM
COc1ccc(OC)c(C2OCCC=CC2C)c1 (stereo not given)	none (no result: IkB signaling, Imprint erasure)
Cc1ccc2nc(-c3ccc(N)cc3)sc2c1S(=O)(=O)O	p53ts 39C tox 16µM
Cc1cccc(C(=O)Nc2ccc(N3CCC(CCN4CCOCC4)CC3)c(C(=O)O)c2)c1	none
O=C(Nc1cccc(-c2nc3ccccc3[nH]2)c1)c1ccco1	none
O=C(Nc1ccc2c(c1)OCCO2)NC1CCCCC1	IkB signaling inconclusive, p53ts 32C kill 7.94µM, p53ts 39C tox 10µM
COc1cccc(-c2cc(C(=O)N3CCN(c4ncccn4)CC3)c3ccccc3n2)c1	IkB signaling inconclusive, p53ts 32C kill 12.6µM, p53ts 39C tox inconclusive
COc1ccc2oc(-c3cccc(NC(=O)c4cc([N+](=O)[O-])ccc4N4CCOCC4)c3)nc2c1	none
COc1cc(C)cc2oc(=O)c(CC(=O)NCc3cccc(Cl)c3)c(C)c12	none
N#Cc1cccc(NC(=O)N2CCCC3(CCN(S(=O)(=O)c4ccccc4)CC3)C2)c1	none (no result: Imprint erasure)
Cn1ccc2cc3c(cc21)CCN3C(=O)Nc1cccnc1	p53ts 32C kill 10µM, p53ts 39C tox 10µM
Cc1ccc(-c2nc3n(n2)C(c2ccccc2C)C=C(c2ccc(Cl)cc2)N3)cc1 (stereo not given)	IkB signaling inconclusive
COc1cccc(NC(=S)N/N=C2/CCCCc3ccccc32)c1	p53ts 32C kill inconclusive, p53ts 39C tox 22µM (no result: IkB signaling, Imprint erasure)
COc1cccc(-c2cc(C(=O)Nn3cnnc3)c3ccccc3n2)c1	p53ts 32C kill 3.98µM, p53ts 39C tox 5.01µM
OC(CNCc1ccco1)Cn1c2ccccc2c2ccccc21 (stereo not given)	IkB signaling inconclusive, p53ts 32C kill inconclusive, p53ts 39C tox 13µM
Cc1ccc2c(c1)[C@H]1OCC[C@H]1[C@@H](c1ccncc1)N2	none
Clc1ccc(-n2nnnc2Sc2ncnc3sccc23)cc1	IkB signaling inconclusive, p53ts 32C kill inconclusive, p53ts 39C tox 20µM
O=C(NC1=NCCS1)C1COc2ccccc2O1 (stereo not given)	IkB signaling inconclusive, p53ts 32C kill 13µM, p53ts 39C tox 13µM
Cc1noc(C)c1-c1nc(NCc2cccs2)c2ccccc2n1	none
O=C(Nc1ccc(Cl)cc1)C1CCN(S(=O)(=O)c2ccc(Br)s2)CC1	IkB signaling inconclusive
Cc1cc2cc3c(cc2nc1SCC(=O)N1c2ccccc2CC1C)OCO3 (stereo not given)	none (no result: IkB signaling, Imprint erasure)
CCN(CC)CCOC(=O)c1ccc(NC(=O)COc2cc(=O)n(CC)c3ccccc23)cc1	none
COc1cc(-c2cc(OC)c3c(C)oc(C)c3c(=O)c2)ccc1OC(=O)c1cccc(C)c1	none
O=S(=O)(Nc1ccc(Br)cc1)c1ccc2nc(-c3ccccc3)[nH]c2c1	IkB signaling inconclusive, p53ts 39C tox inconclusive
CCN(CC)c1ccc(NC(=O)C2COc3ccc(OC)cc3C2)c(C)c1 (stereo not given)	p53ts 39C tox inconclusive
CC(=O)c1cccc(NC(=O)c2sc3nc4c(cc3c2N)CCCC4)c1	IkB signaling inconclusive, p53ts 32C kill inconclusive, p53ts 39C tox 13µM
COc1ccc2nc(-c3ccccc3)[nH]c2c1	IkB signaling inconclusive, p53ts 32C kill 10µM, p53ts 39C tox 12.6µM
CC(=O)Nc1cccc(NC(=O)c2cc3ccccc3o2)c1	IkB signaling inconclusive, p53ts 32C kill 12.6µM, p53ts 39C tox 6.31µM
CC1CCc2c(cc(-c3ccccc3)n2-c2ccc(C(=O)NC(C)C)cc2)C1 (stereo not given)	p53ts 39C tox 15.8µM
CCCS(=O)(=O)c1nc(S(=O)(=O)c2ccc(C)cc2)c(NCC(C)C)s1	none
COc1ccc(-n2cc(-c3ccc4c(c3)OCO4)n(CC(=O)Nc3cc(Cl)ccc3C)c2=O)cc1	IkB signaling inconclusive, p53ts 32C kill 10µM, p53ts 39C tox 10µM
CCOc1ccc(CNC(=O)c2ccccc2NC(=O)c2nsc3ccccc23)cc1	Imprint erasure inconclusive, p53ts 32C kill inconclusive, p53ts 39C tox 10µM
CCC1OCCC=CC1C (stereo not given)	none (no result: IkB signaling, Imprint erasure)
Cc1cc(NC(=O)CCS(=O)(=O)c2nc(-c3ccccc3)cc(C(F)(F)F)n2)no1	IkB signaling inconclusive, p53ts 32C kill inconclusive, p53ts 39C tox inconclusive
O=C(/C=C/Nc1ccc(F)cc1)c1ccco1	IkB signaling inconclusive, p53ts 32C kill 7.9µM, p53ts 39C tox 13µM
Cc1ccc(C)c(N2CCN(CCCNC(=O)c3ccc4nc(CCc5ccccc5)oc4c3)CC2)c1	IkB signaling inconclusive, p53ts 39C tox 25µM
CN1[C@@H]2CC(OC(=O)[C@@H](CO)c3ccccc3)C[C@H]1[C@H]1O[C@H]12 (stereo not given in full)	none (no result: Imprint erasure, p53ts 32C kill, p53ts 39C tox)
CCCCS(=O)(=O)c1nc(-c2ccc(Br)cc2)cc(-c2ccccc2)c1C#N	IkB signaling 3.2µM, p53ts 32C kill 2µM, p53ts 39C tox inconclusive
CCOc1ccc(N2CC(NC(=O)c3ccc4c(c3)OCO4)CC2=O)cc1 (stereo not given)	none
COc1ccc(CCNc2ncnc3c2c(-c2ccccc2)cn3-c2cccc(Cl)c2)cc1OC	IkB signaling inconclusive
NNC(=O)[C@@H](O)[C@H](O)C(=O)NN	none
O=C(NCCCCN1CCCC1)c1ccc(Cc2nc3ccccc3[nH]2)cc1	none (no result: IkB signaling, Imprint erasure)
CCCn1c(/C=C/c2ccccc2)nc2ccccc21	p53ts 32C kill 12.6µM, p53ts 39C tox 10µM
CCCCNC(=O)c1ccc2c(c1)NC(=O)C(CS(=O)(=O)Cc1cccc(C)c1)N2 (stereo not given)	p53ts 39C tox inconclusive
C[C@@H]1O[C@@H](OC[C@@H]2O[C@@H](Oc3c(-c4ccc(O)c(O)c4)oc4cc(O)cc(O)c4c3=O)[C@H](O)[C@H](O)[C@@H]2O)[C@H](O)[C@H](O)[C@@H]1O	none (no result: Imprint erasure, p53ts 32C kill, p53ts 39C tox)
Cc1nn(C(=O)c2ccc3c(c2)OCO3)c(N)c1-c1ccccc1	p53ts 32C kill 13µM, p53ts 39C tox inconclusive
